# Assay results published in PubChem BioAssay (NCATS).
# Records with an inconclusive call do not appear. Calls of active or inactive are those of the source. Calls come from the whole dose curve; as a rule, active = well fitted inhibition curve with a large enough effect; inconclusive = small, poorly fitted or top-dose-only effect; inactive = flat fitted curve, though single readings scatter.
# Biological target: Ubiquitin carboxyl-terminal hydrolase 1 (Homo sapiens) (UniProt O94782)
# Experiment: Inhibitors of USP1/UAF1: Pilot qHTS (AID 504865); note: nearly all actives have a fitted effect of over 35% in size; note: potency is the fitted concentration of half-maximal effect;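 for activity change, negative = inhibition: rhodamine fluorescence freed from ubiquitin-rhodamine substrate followed over time; top concentration of the series differs between compounds; % is set by controls: 0 for no effect and ±100 for the full control effect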
# Conditions: purified USP1/UAF1, Ub-rhodamine cleavage fluorescence; series mostly up to 114 µM; activity change, negative = inhibition: at the top concentration
# How it was run: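 USP1/UAF1 complex (1nM) preincubated with compound 15 min at room temperature, then Ub-Rho substrate (150nM final) added. Fluorescence read kinetically at 480/540 nm, 6 reads every 60 seconds. Buffer: 50mM HEPES pH 7.8, 0.5mM EDTA, 0.1 mg/ml BSA, 1mM TCEP, 0.01% Tween-20.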
# Chain of Ubiquitin carboxyl-terminal hydrolase 1 (Homo sapiens) (O94782 whole entry, looked up): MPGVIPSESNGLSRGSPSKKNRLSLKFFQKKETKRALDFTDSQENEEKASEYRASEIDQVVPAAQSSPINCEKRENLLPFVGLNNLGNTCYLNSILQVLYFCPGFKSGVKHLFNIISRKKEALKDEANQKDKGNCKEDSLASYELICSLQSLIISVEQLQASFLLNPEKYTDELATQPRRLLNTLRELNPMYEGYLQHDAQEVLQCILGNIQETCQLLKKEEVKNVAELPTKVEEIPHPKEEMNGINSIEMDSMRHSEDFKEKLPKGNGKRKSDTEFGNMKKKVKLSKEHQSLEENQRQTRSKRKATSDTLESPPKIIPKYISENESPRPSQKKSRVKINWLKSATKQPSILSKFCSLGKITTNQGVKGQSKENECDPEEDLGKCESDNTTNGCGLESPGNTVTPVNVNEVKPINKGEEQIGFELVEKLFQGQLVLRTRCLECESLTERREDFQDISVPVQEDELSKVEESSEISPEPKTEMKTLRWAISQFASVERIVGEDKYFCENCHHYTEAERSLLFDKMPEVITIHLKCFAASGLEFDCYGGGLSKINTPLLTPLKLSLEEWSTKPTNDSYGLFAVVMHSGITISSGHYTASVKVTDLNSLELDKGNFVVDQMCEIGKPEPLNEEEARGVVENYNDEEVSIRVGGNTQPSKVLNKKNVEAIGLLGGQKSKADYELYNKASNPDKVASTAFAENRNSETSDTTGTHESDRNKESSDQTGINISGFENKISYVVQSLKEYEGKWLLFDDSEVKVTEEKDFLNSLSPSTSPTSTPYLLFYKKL
Structure (SMILES),"activity change, negative = inhibition",Potency
COc1nccc(-c2c(-c3ccc(F)cc3)ncn2C2CCC(O)CC2)n1 (configuration not stated),-1.25% (inactive),
Cc1ccc(NC(=O)c2cccc(N(C)C)c2)cc1NC(=O)c1ccc(O)cc1,-13.5% (inactive),
COc1ccnc(CS(=O)c2nc3ccc(OC(F)F)cc3[nH]2)c1OC (configuration not stated),-5.1% (inactive),
NCC1CCC(C(=O)O)CC1 (configuration not stated),14.2% [at 54.9 µM] (inactive),
CN1CC(=O)N2C(Cc3c([nH]c4ccccc34)[C@H]2c2ccc3c(c2)OCO3)C1=O (some centres not stated),-11.6% (inactive),
CC1(C)OC2CC3C4CC(F)C5=CC(=O)C=CC5(C)C4C(O)CC3(C)[C@]2(C(=O)CO)O1 (some centres not stated),-4.5% (inactive),
CC(NCCc1ccc(O)cc1)C(O)c1ccc(O)cc1 (configuration not stated),-13.9% (inactive),
COc1c(C)c2c(c(O)c1CC=C(C)CCC(=O)OCCN1CCOCC1)C(=O)OC2,-2.22% (inactive),
OC(c1cc(C(F)(F)F)nc2c(C(F)(F)F)cccc12)C1CCCCN1 (configuration not stated),-9.98% (inactive),
CCCCC[C@H](O)C=C[C@H]1[C@H](O)CC(=O)[C@H]1CCCCCCC(=O)O,-14.6% (inactive),
CN[C@H]1[C@@H](O[C@@H]2[C@H](O[C@@H]3[C@@H](O)[C@@H](O)[C@@H](N=C(N)N)[C@@H](O)[C@@H]3N=C(N)N)O[C@H](C)[C@@]2(O)C=O)O[C@@H](CO)[C@@H](O)[C@H]1O,11.8% [at 54.9 µM] (inactive),
Nc1ccn([C@@H]2O[C@H](CO)[C@@H](O)[C@H]2O)c(=O)n1,3.3% (inactive),
O=C1C(CCC(O)c2ccc(F)cc2)C(c2ccc(O)cc2)N1c1ccc(F)cc1 (configuration not stated),-14.8% (inactive),
CCCCC(C=O)NC(=O)C(CC(C)C)NC(=O)OCc1ccccc1 (configuration not stated),-11.8% (inactive),
N#CC(c1ccc(Cl)cc1)c1c(Cl)cc(-n2ncc(=O)[nH]c2=O)cc1Cl (configuration not stated),,79.4 µM (active)
CN1CCN2c3ncccc3Cc3ccccc3C2C1 (configuration not stated),,inactive
Cc1cc(NC(=O)Nc2ccc(N(C)C)cc2)c2cc(F)cc(F)c2n1,-8.09% (inactive),
CC(C)CN(C[C@@H](O)[C@H](Cc1ccccc1)NC(=O)O[C@H]1CO[C@H]2OCC[C@H]21)S(=O)(=O)c1ccc(N)cc1,-2.3% (inactive),
C[C@H]1O[C@@H](n2cc(F)c(=O)[nH]c2=O)[C@H](O)[C@H]1O,-5.5% (inactive),
Cc1cc2nc3c(=O)[nH]c(=O)nc-3n(CC(O)C(O)C(O)CO)c2cc1C (configuration not stated),,31.6 µM (active)
CC1C(=O)OC2C(O)C34C5CC(C(C)(C)C)C36C(OC(=O)C6O)OC4(C(=O)O5)C12O (configuration not stated),-4.31% (inactive),

# Biological target: DNA dC->dU-editing enzyme APOBEC-3G (Homo sapiens) (UniProt Q9HC16)
# Experiment: qHTS for inhibitors of Vif-A3G interactions: Validation (AID 588379); note: 0% is about no effect
# Conditions: Vif-A3G protein interaction assay; series mostly up to 46.1 µM; activity change, negative = inhibition: at the top concentration
# How it was run: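 Yellow fluorescence (Ex 488, Em 500-530) of Vif-coexpressing HeLa A3G-eYFP cells, scanned by Acumen cytometer, reports blocked A3G degradation. Cells plated at 700/well overnight at 37 deg C before compound addition, then a further overnight compound incubation at 37 deg C.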
# Chain of DNA dC->dU-editing enzyme APOBEC-3G (Homo sapiens) (Q9HC16 whole entry, looked up): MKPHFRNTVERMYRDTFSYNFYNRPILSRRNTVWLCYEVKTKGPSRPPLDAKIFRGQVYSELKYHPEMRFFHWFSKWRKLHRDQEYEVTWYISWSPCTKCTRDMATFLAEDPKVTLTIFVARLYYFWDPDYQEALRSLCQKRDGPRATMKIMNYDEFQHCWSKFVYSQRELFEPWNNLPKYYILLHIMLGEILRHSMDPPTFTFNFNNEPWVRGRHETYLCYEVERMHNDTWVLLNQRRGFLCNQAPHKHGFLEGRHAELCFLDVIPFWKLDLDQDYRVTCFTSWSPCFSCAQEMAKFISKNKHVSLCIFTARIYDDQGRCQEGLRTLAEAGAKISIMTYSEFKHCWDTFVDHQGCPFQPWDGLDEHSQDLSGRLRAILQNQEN
row,Structure (SMILES),"activity change, negative = inhibition"
1,COc1nccc(-c2c(-c3ccc(F)cc3)ncn2C2CCC(O)CC2)n1 (configuration not stated),7.84% (inactive)
2,Cc1ccc(NC(=O)c2cccc(N(C)C)c2)cc1NC(=O)c1ccc(O)cc1,-1.12% (inactive)
3,CCCCC[C@H](O)C=C[C@H]1[C@H](O)CC(=O)[C@H]1CCCCCCC(=O)O,-0.154% (inactive)
4,Nc1ccn([C@@H]2O[C@H](CO)[C@@H](O)[C@H]2O)c(=O)n1,-5.33% (inactive)
5,CCCCC(C=O)NC(=O)C(CC(C)C)NC(=O)OCc1ccccc1 (configuration not stated),0.188% (inactive)
6,CN1CCN2c3ncccc3Cc3ccccc3C2C1 (configuration not stated),-5.62% (inactive)
7,Cc1cc(NC(=O)Nc2ccc(N(C)C)cc2)c2cc(F)cc(F)c2n1,-1.7% (inactive)
8,CC1C(=O)OC2C(O)C34C5CC(C(C)(C)C)C36C(OC(=O)C6O)OC4(C(=O)O5)C12O (configuration not stated),1.82% (inactive)

# Biological target: Luciferin 4-monooxygenase (Photinus pyralis) (UniProt P08659)
# Experiment: Biochemical firefly luciferase enzyme assay for NPC (AID 624030);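 note: purified P. pyralis luciferase at 10 nM with luciferin and ATP substrate; 0% = DMSO and -100% = full luciferase inhibition by PTC124 control; nearly all actives have a fitted effect of over 70% in size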
# Conditions: purified P. pyralis luciferase, luminescence, 5 min; series mostly up to 58.6 µM; activity change, negative = inhibition: at the top concentration
# How it was run: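 Purified P. pyralis luciferase at 10 nM in 50 mM Tris Acetate (final), luminescence read within 5 minutes of enzyme addition to compounds. Activity normalised to PTC124 versus DMSO; concentration-response curves classed by r2, magnitude and activity.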
# Chain of Luciferin 4-monooxygenase (Photinus pyralis) (P08659 whole entry, looked up): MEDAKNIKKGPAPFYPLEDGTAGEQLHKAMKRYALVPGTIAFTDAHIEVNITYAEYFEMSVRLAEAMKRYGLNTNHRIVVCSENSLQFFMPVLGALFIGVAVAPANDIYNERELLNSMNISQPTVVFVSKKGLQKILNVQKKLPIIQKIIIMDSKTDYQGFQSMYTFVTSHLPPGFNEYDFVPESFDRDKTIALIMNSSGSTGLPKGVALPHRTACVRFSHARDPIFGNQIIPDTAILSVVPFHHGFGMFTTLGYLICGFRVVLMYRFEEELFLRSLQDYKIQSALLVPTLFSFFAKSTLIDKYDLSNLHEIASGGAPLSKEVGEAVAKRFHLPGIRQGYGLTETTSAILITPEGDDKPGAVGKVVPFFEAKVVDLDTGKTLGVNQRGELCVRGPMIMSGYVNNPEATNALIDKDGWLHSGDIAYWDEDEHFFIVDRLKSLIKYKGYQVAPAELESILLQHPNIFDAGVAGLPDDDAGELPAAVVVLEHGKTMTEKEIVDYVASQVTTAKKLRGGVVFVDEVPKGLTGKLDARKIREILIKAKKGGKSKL
row,Structure (SMILES),"activity change, negative = inhibition"
1,COc1ccnc(CS(=O)c2nc3ccc(OC(F)F)cc3[nH]2)c1OC (configuration not stated),-5.19% (inactive)
2,NCC1CCC(C(=O)O)CC1 (configuration not stated),0.555% [at 24.9 µM] (inactive)
3,CN1CC(=O)N2C(Cc3c([nH]c4ccccc34)[C@H]2c2ccc3c(c2)OCO3)C1=O (some centres not stated),0.692% (inactive)
4,COc1c(C)c2c(c(O)c1CC=C(C)CCC(=O)OCCN1CCOCC1)C(=O)OC2,18.5% (inactive)
5,O=C1C(CCC(O)c2ccc(F)cc2)C(c2ccc(O)cc2)N1c1ccc(F)cc1 (configuration not stated),0.514% (inactive)
6,CN1CCN2c3ncccc3Cc3ccccc3C2C1 (configuration not stated),1.96% (inactive)
7,CC(C)CN(C[C@@H](O)[C@H](Cc1ccccc1)NC(=O)O[C@H]1CO[C@H]2OCC[C@H]21)S(=O)(=O)c1ccc(N)cc1,0.555% (inactive)
8,Cc1cc2nc3c(=O)[nH]c(=O)nc-3n(CC(O)C(O)C(O)CO)c2cc1C (configuration not stated),-16.8% (inactive)
